RORg inh: inhibitors of mouse ROR gamma transcriptional activity; P51450; Drosophila S2 Gal4-RORgamma UAS-luciferase reporter, 20 h; Potency, µM (titrated, usually from 53.6 µM), without a hit: top-dose activity change, negative = inhibition, hits mostly inhibitors; actives 5.4% (n = 310,000); further: nearly all actives have a fitted effect of over 60% in size
Target sequence (P51450 whole entry, looked up, the tested form may be a part): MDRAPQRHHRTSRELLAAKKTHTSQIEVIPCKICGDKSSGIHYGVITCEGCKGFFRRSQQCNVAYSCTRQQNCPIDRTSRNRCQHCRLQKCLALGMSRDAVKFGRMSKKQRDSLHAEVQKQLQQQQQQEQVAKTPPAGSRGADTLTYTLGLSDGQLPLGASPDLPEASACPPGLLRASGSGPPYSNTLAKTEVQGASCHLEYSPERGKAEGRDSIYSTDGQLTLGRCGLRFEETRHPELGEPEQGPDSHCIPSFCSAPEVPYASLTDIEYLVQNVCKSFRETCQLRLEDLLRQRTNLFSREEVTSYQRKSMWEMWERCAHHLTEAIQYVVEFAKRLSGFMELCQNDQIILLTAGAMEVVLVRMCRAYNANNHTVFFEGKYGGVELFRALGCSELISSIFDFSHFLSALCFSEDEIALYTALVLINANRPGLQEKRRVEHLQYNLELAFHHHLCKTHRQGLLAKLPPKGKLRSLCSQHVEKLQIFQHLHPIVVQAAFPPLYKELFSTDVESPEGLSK
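Stable Schneider cell line, Gal4 DNA-binding domain fused to ROR gamma, UAS-luciferase. Cmpd 1 hr RT → CuSO4 700 uM final → 20 hr RT → luciferase reagent 10 min → luminescence.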
TDP1 cell CPT: growth inhibition of DT40 Tdp1-/-;hTDP1 cells with camptothecin (screen for TDP1 inhibitors). actives 12% (n = 420,000). Potency, µM (series often up to 46.2 µM), inactives show at the highest dose activity change, negative = growth inhibition, actives largely listed as inhibitors. chicken DT40 Tdp1-/-;hTDP1 cells + 20 nM CPT, ATP luminescence, 48 h; further: nearly all actives have a fitted effect of over 55% in size
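Chicken DT40 Tdp1-/- cells stably complemented with human TDP1 were seeded at 400 cells/well in medium containing 20 nM camptothecin, exposed to pin-transferred compounds, and grown at 37 °C for at least 48 hr. Viability was read as ATP luminescence.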
TDP1 inh: blocks human tyrosyl-DNA phosphodiesterase 1; Q9NUW8; recombinant TDP1, AlphaScreen DNA substrate cleavage; Potency, µM (top dose mostly 130 µM), without a hit: at the top dose activity change, negative = inhibition, actives largely listed as inhibitors; actives 0.28% (n = 350,000); further: nearly all actives have a fitted effect of over 40% in size
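Recombinant human Tdp1 (E. coli-expressed, 1 nM final) preincubated with compounds 15 min at room temperature, then 5'-biotin/3'-phosphotyrosine-FITC DNA substrate (15 nM final) added for 5 min. AlphaScreen beads (10 ug/ml final) added 10 min; cleavage lowers signal.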
TDP1 cell noCPT: qHTS for Inhibitors of human tyrosyl-DNA phosphodiesterase 1 (TDP1): qHTS in cells in absence of CPT; Potency, µM (series often up to 46.2 µM), for inactives: at the top dose activity change, negative = growth inhibition, usual class: inhibitors; AID 686978, 2013; actives 15% (n = 420,000); DT40 Tdp1-/- hTDP1 cells, no CPT, ATP luminescence, 48 h; further: nearly all actives have a fitted effect of over 55% in size
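Readout: luminescence from CellTiter-Glo after 30 min in the dark at RT. Cells: DT40 Tdp1-/- with stable hTDP1, 400/well. Exposure: compounds alone, ≥48 hr, 37 °C.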
VP16 counter: inhibits Gal4-VP16 luciferase reporter, ROR gamma counter-screen | actives 3.5% (n = 310,000) | Drosophila S2 Gal4-VP16 UAS-luciferase, luminescence, 20 h | AID 2546 | Potency, µM (doses to about 53.6 µM), for inactives: at the top dose activity, negative = inhibition, hits mostly inhibitors;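 further: Gal4-VP16 expression switched on by copper sulfate through the metallothionein promoter; nearly all actives have a fitted effect of over 50% in size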
Numbers without * were called inactive; ? = inconclusive; nt = no result shown; [ ] = dose if it differs, or a comment. Only some compounds are listed: those with a hit (about 19% of all), similar ones and a draw of the others. The call rests on the fitted dose curve; in most records, active means well fitted curve in the direction sought with a large enough effect; inconclusive means small, poorly fitted or top-dose-only effect, or another doubt; inactive means no such curve, though single readings can be large; an effect the other way counts as inactive or inconclusive. On the % scale 0 is the no-effect control and ±100 the full control effect; potency means the concentration at half of the fitted maximal effect.

SMILES	RORg inh	TDP1 cell CPT	TDP1 inh	TDP1 cell noCPT	VP16 counter
CCc1ccccc1Nc1nc(N)nc(COC(=O)c2c(C)noc2C)n1	nt	?	0%	-22%	nt
CC(=O)Nc1cccc(C(=O)NNC(=O)c2ccc(-n3cnnn3)cc2)c1	nt	-12%	-2%	3%	nt
O=C1CCN(CCc2ccccc2)CCN1[C@H](COc1ccccc1)Cc1ccccc1	42%	29µM*	nt	11µM*	-8%
C#CCCOC(=O)N1C2=NC(C(=O)OC)=C(C(=O)OC)[C@@H]3N(Cc4ccccc4)c4ccccc4[C@]23C[C@H]1C(=O)OC	27%	16µM*	8%[12.3 µM]	?	-9%
O=C(c1ccc(Cl)cc1)C1CCN(C(=O)NC2CCCCC2)CC1	?	?	3%	?	-4%[0.365 µM]
O=C(Cn1c(COc2ccccc2)nc2ccccc21)Nc1cc(Cl)cc(Cl)c1	-16%[10 µM]	18µM*	-3%	?	?
CCN1CCN(C(=O)Nc2ccc(Cc3ccc(NC(=O)N4CCN(CC)CC4)cc3)cc2)CC1	-14%	-25%	3%	-22%	-16%
CCNc1nc(NCC)nc(-n2nc(C)cc2C)n1	0.71µM*	2.3µM*	0%	2.6µM*	2.2µM*
COc1ccc(Cn2c(CO)cnc2SCc2ccccc2)cc1	nt	?	9%	?	nt
COc1cccc(NC(=O)c2cnc(SCC(=O)NCc3ccc4c(c3)OCO4)n(C)c2=O)c1	nt	21µM*	nt	12µM*	nt
COc1ccc(NC(=O)C2(C)CCN2Cc2ccc(OC)c3ccccc23)cc1OC (configuration not stated)	nt	?	nt	23µM*	nt
Cc1cccc(N2CCN(C(=O)c3ccc4nc(N5CCCCC5)sc4c3)CC2)c1C	-27%	21µM*	nt	18µM*	7%
CN(C)C(=O)c1cccc(-c2cnc3c(NC=O)cc(-c4ccccc4Cl)cn23)c1	nt	2.6µM*	nt	5.2µM*	nt
O=C(/C=C/c1c(Cl)cccc1Cl)N1CCOCC1	-18%[1.91 µM]	-16%	nt	?	10%
Oc1cccc2ccc(/C=C/c3ccccc3Cl)nc12	4µM*	9.2µM*	nt	7.3µM*	4.5µM*
CCC1(C)N=C(N)Nc2nc3cc(C)c(C)cc3n21 (configuration not stated)	16%	9.2µM*	4%	9.2µM*	-2%
COc1ccccc1N1CCN(C(=O)c2cc(-c3ccc(F)cc3)on2)CC1	17%	-6%	-6%	?	-13%
NC(=O)c1ccccc1-c1nc(-n2ccnc2)c2ccccc2n1	26%	6%	nt	9%	0%
COc1cccc(CC2(CO)CCN(C(=O)NCCc3ccccc3)CC2)c1	34%	-10%	-7%	-9%	3%
COc1ccc2c(c1)c(C(=O)N/N=C/c1cccc(O)c1)c(C)n2C	1%	18µM*	6%	10µM*	-7%
COc1ccccc1NC(=O)Cn1nnc(C(=O)NCc2cccs2)c1N	14%	0.58µM*	1%	0.46µM*	-15%
Cc1ccc2nc(-c3ccncc3)c(Nc3ccccc3)n2c1	-10%[10 µM]	?	1%	?	7%
O=C(Nc1ccc2c(c1)nc1n2CCN(Cc2ccccc2)C1)c1cccs1	6%	?	7%	18µM*	3%
NNC(=O)C1c2ccccc2Oc2ccccc21	-1%	-2%	nt	-5%	0%
Cc1ccc(-c2noc(CCC(=O)NCc3ccccc3CN3CCOCC3)n2)cc1	nt	?	0%	?	nt
COc1cc(C2C3=C(COC3=O)Oc3cc4c(cc32)OCO4)cc(OC)c1OC (configuration not stated)	nt	0.18µM*	3%	0.15µM*	nt
CC(=O)c1cccc(NC(=O)CC2S/C(=N/N=C3CCCCCC3)NC2=O)c1 (configuration not stated)	10µM*	-15%	0%	?	-26%
Cc1c(C(=O)N(C)C)sc2c1c(=O)n(-c1ccc(F)cc1)c(=O)n2Cc1cc(=O)n2ccccc2n1	nt	4%	6%	-2%	nt

Screens (PubChem BioAssay)
